Test results reported in PubChem BioAssay AID504766 (The Scripps Research Institute Molecular Screening Center, 2011).
Out of some 340,000 compounds screened, about 3,400 (1%) were called active.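 How the source made its calls: active means inhibition above the mean over all tested compounds plus 3 SD (cut at about 4.2% in these data); inactive means the rest.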 What follows is part of a selection rich in actives, with near analogues and random picks from the rest.

biological target: Nuclear receptor subfamily 0 group B member 1 (Homo sapiens) (UniProt P51843); assay: DAX1 (NR0B1) inhibitors, primary screen, cell-based, HEK293, Gal4-DAX1, luciferase luminescence (AID 504766); conditions: HEK293 Gal4-DAX1 luciferase reporter, at 6.75 µM, active compounds read high;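 further: 0% = DAX1-transfected cells with DMSO and 100% = empty-vector control cells with DMSO; inhibition shows as a rise in luminescence from relieved DAX1 repression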
Sequence (P51843 207-470 limits assumed): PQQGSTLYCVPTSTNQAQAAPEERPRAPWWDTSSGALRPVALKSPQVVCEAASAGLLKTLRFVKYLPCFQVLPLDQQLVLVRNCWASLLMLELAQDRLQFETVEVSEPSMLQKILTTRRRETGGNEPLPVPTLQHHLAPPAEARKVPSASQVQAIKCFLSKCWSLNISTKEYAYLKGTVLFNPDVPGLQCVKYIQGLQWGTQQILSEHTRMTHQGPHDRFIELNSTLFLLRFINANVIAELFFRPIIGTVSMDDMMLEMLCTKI

inhibition, active:
CN1CCN(C(=O)CCc2nc(-c3ccc(Cl)cc3)no2)CC1 5.55%, N#Cc1c(NC(=O)C2CCCO2)sc2c1CCCCC2 (stereo unspecified) 4.7%, O=C(Nc1ccc(C2CC2(Cl)Cl)cc1)c1cccc([N+](=O)[O-])c1 (stereo unspecified) 4.49%, CC(C)C(=O)N1c2ccccc2NC2=C(C(=O)CCC2)C1c1ccc(N(C)C)cc1 (stereo unspecified) 4.33%, Cc1ccc(NC(=O)c2ccco2)cc1 7.13%, COc1ccccc1N1CCN(/N=C/c2ccc(O)cc2O)CC1 5.15%

inhibition, inactive:
Cc1ccc(S(=O)(=O)N2CCOCC2)cc1NC(=O)c1ccncc1 0.21%, CCCCN(C(C)=O)c1ccc2c(c1)C1CC2CCN1Cc1ccccc1 (stereo unspecified) 1.48%, COc1ccc(C=C2CCC3C(CCCC34OCCO4)C2=O)cc1 (stereo unspecified) 1.37%, Cc1ccccc1OS(=O)(=O)c1cccc([N+](=O)[O-])c1 1.42%, Cc1noc(C)c1S(=O)(=O)N(C)C[C@H]1OCCCC[C@@H](C)Oc2ccc(NC(=O)CCCN(C)C)cc2C(=O)N([C@H](C)CO)C[C@@H]1C 0.48%, Cc1cccc(OCC(=O)Nc2ccc(C(=O)O)cc2NC(=O)COc2cccc(C)c2)c1 0.91%, O=C(c1ccco1)N1CCN(CCOc2ccccc2)CC1 3.53%, O=C1c2ccccc2C(=O)c2c1cccc2N1CCN(CCO)CC1 0%, COc1ccc(-c2nnc(SC(=O)N3c4ccccc4Sc4ccccc43)o2)cc1 -1.53%, CCCn1c(N)c(C(=O)CSc2nnc(Cc3cccs3)n2C2CC2)c(=O)[nH]c1=O 0.35%, CCCSc1nc(NCc2ccco2)c2c3c(sc2n1)COC(C)(CC)C3 (stereo unspecified) 1.15%, O=C(NCCOc1ccccc1)N1[C@H]2CC[C@@H]1C=C(c1ccc(F)cc1OCc1ccccc1)C2 0.36%, C[C@@H]1CN([C@@H](C)CO)C(=O)c2c(c3ccccc3n2C)-c2ccccc2CO[C@H]1CN(C)C(=O)C1CC1 0.47%, Cc1cn([C@H]2C[C@H](O)[C@@H](CNC(=O)[C@H](N)Cc3cccnc3)O2)c(=O)[nH]c1=O 0.07%, O=C(Nc1ccc(S(=O)(=O)N2CCCCC2)cc1)C1CC(=O)N(c2ccc(F)cc2)C1 (stereo unspecified) -1.03%, COc1cc2c(=O)n(C)c3ccccc3c2cc1OC 0.78%, C[C@H](CO)N1C[C@H](C)[C@@H](CN(C)S(=O)(=O)c2ccc(F)cc2)OCc2cnnn2CCCC1=O 0.91%, COC(=O)C[C@H]1C[C@@H]2c3cc(N(C)C)ccc3O[C@@H]2[C@H](CO)O1 1.14%, O=C(CSc1ncn[nH]1)Nc1nc2c(F)c(F)c(F)cc2s1 0.83%, O=C1[C@H]2[C@@H](c3ccc(C(F)(F)F)cc3)N[C@]3(CCCN(Cc4ccc(Br)cc4)C3=O)[C@H]2C(=O)N1Cc1ccccc1 -0.81%
